Source: PubChem BioAssay (Tox21)
Results filed as inconclusive are left out. Where a call stands in place of a potency, no number is given. Calls of active or inactive are those of the source. Unless noted, calls follow the shape of the dose curve; as a rule, active = well fitted activation curve with a large enough effect in the repeat runs; inconclusive = weak or mixed curves; inactive = no such curve, though single readings can be large or run the other way.

Tested on: not listed separately
Test: qHTS assay to identify small molecule agonists of the estrogen related receptor (ERR) signaling pathway (AID 1224820)
Conditions: ERR reporter cell line, luciferase agonist mode; series mostly up to 46.1 µM
How it was run: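 After 6 h plating (2,000 cells/well) and 18 h compound treatment at 37 C, ERR cells were lysed with One-Glo and luminescence read after 30 min at room temperature.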
Potency is read from the fitted curve at half-maximal effect.

SMILES | Potency
O=c1[nH]c2ccccc2c2ccccc12 | inactive
NCCSSCCN | inactive
CC[N+](CC)(CC)CC(=O)Nc1c(C)cccc1C | inactive
C#CCn1c(=O)c2c(ncn2C)n(C)c1=O | inactive
COc1ccc(/C=C/C(=O)Nc2ccccc2C(=O)O)cc1OC | 1.68 µM (active)
COc1cc(CNC(=O)CCCCCCC(C)C)ccc1O | inactive
C[N+](C)(C)CC=O | inactive
S=C(Nc1ccccc1)Nc1nccs1 | inactive
COc1ccc(C(=O)NCc2cccnc2)cc1C(=O)NCc1cccnc1 | inactive
NC1(C(=O)O)CCc2cc(C(=O)O)ccc21 (stereo unspecified) | inactive
CC(N)(C(=O)O)c1ccc(C(=O)O)cc1 (stereo unspecified) | inactive
O=C1Cc2c([nH]c3ccc(Br)cc23)-c2ccccc2N1 | 2.98 µM (active)
O=C(O)C1CN(CCCP(=O)(O)O)CCN1 (stereo unspecified) | inactive
NC(N)=NCCCCN=C(N)N | inactive
NCCS(=O)O | inactive
CNc1cc(NS(=O)(=O)c2ccc(N)cc2)nc(NC)n1 | inactive
COc1cc2c(CCNC(C)=O)c[nH]c2cc1O | inactive
NC1CCN(O)C1=O (stereo unspecified) | inactive
C=CCn1c(=O)c2c(nc(-c3ccc(S(=O)(=O)O)cc3)n2C)n(C)c1=O | inactive

SMILES | Potency
CC(=O)SCC[N+](C)(C)C | inactive
N[C@H](C(=O)O)[C@H](O)C(=O)O | inactive
CC(C)(C)NCC(O)COc1cccc2[nH]c(=O)[nH]c12 (stereo unspecified) | inactive
Nc1ccc(CCNc2ncnc3c2ncn3C2OC(CO)C(O)C2O)cc1 (stereo unspecified) | inactive
NC(=O)c1ccc2[nH]ccc2c1 | inactive
CCSC(=N)N | inactive
CCCn1c(=O)c(C)cn2nc(N)nc12 | inactive
O=C1c2c(O)cc(O)cc2OC(c2ccc(O)c(O)c2)C1O (stereo unspecified) | inactive
CO/N=C(\C(=O)N[C@@H]1C(=O)N2C(C(=O)O)=C(CSc3nc(=O)c(O)nn3C)CSC12)c1csc(N)n1 (stereo partly specified) | inactive
O=C(O)C1CCCNC1 (stereo unspecified) | inactive
CN[C@H](CC(C)C)C(=O)N[C@H]1C(=O)N[C@@H](CC(N)=O)C(=O)N[C@H]2C(=O)N[C@H]3C(=O)N[C@H](C(=O)N[C@H](C(=O)O)c4cc(O)cc(O)c4-c4cc3ccc4O)[C@H](O)c3ccc(c(Cl)c3)Oc3cc2cc(c3O[C@@H]2O[C@H](CO)[C@@H](O)[C@H](O)[C@H]2O[C@H]2C[C@](C)(N)[C@H](O)[C@H](C)O2)Oc2ccc(cc2Cl)[C@H]1O | inactive
O=C(O)CCC/C=C\C[C@@H]1[C@@H](/C=C/[C@H](O)C2Cc3ccccc3C2)[C@@H](F)C[C@@H]1O | inactive
NC[C@H]1O[C@@H](n2cnc3c(N)ncnc32)[C@H](O)[C@@H]1O | inactive
O=S(=O)(c1cccc2c(Cl)cccc12)N1CCCNCC1 | inactive
Nc1nc2c(cnn2CCc2ccccc2)c2nc(-c3ccco3)nn12 | inactive
CC[C@H]1OC(=O)[C@H](C)[C@@H](O[C@H]2C[C@@](C)(OC)[C@@H](O)[C@H](C)O2)[C@H](C)[C@@H](O[C@@H]2O[C@H](C)C[C@H](NC)[C@H]2O)[C@](C)(O)C[C@@H](C)CN(C)[C@H](C)[C@@H](O)[C@]1(C)O | inactive
N#CC(C#N)=C(N)/C(C#N)=C/c1ccc(O)cc1 | inactive
O=c1[nH]c2cc([N+](=O)[O-])c([N+](=O)[O-])cc2[nH]c1=O | inactive
Brc1cc2c(cc1[C@H]1Nc3ccccc3[C@H]3C=CC[C@H]31)OCO2 | inactive

Tested on: estrogen-related receptor alpha (ERRalpha) with PGC-1alpha coactivator, human
Test: qHTS assay to identify small molecule antagonists of the estrogen related receptor signaling pathway with the pleiotropic PPARgamma coactivator (PGC) (AID 1224821; calls by dose curve; also: nearly all actives have a fitted effect of over 50% in size)
Conditions: ERR/PGC reporter cell line, luciferase, antagonist mode; series mostly up to 46.1 µM
How it was run: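 Luminescence from One-Glo luciferase reagent (30 min, room temperature) measured after 18 h compound treatment at 37 °C. Cells carry the PGC/ERR reporter and were seeded 6 h prior to dosing.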

SMILES | Potency
O=c1[nH]c2ccccc2c2ccccc12 | inactive
NCCSSCCN | inactive
CC[N+](CC)(CC)CC(=O)Nc1c(C)cccc1C | inactive
C#CCn1c(=O)c2c(ncn2C)n(C)c1=O | inactive
COc1ccc(/C=C/C(=O)Nc2ccccc2C(=O)O)cc1OC | inactive
COc1cc(CNC(=O)CCCCCCC(C)C)ccc1O | inactive
C[N+](C)(C)CC=O | inactive
S=C(Nc1ccccc1)Nc1nccs1 | 0.81 µM (active)
COc1ccc(C(=O)NCc2cccnc2)cc1C(=O)NCc1cccnc1 | inactive
NC1(C(=O)O)CCc2cc(C(=O)O)ccc21 (stereo unspecified) | inactive
CC(N)(C(=O)O)c1ccc(C(=O)O)cc1 (stereo unspecified) | inactive
O=C1Cc2c([nH]c3ccc(Br)cc23)-c2ccccc2N1 | inactive
O=C(O)C1CN(CCCP(=O)(O)O)CCN1 (stereo unspecified) | inactive
NC(N)=NCCCCN=C(N)N | inactive
NCCS(=O)O | inactive
CNc1cc(NS(=O)(=O)c2ccc(N)cc2)nc(NC)n1 | inactive
COc1cc2c(CCNC(C)=O)c[nH]c2cc1O | inactive
NC1CCN(O)C1=O (stereo unspecified) | inactive
C=CCn1c(=O)c2c(nc(-c3ccc(S(=O)(=O)O)cc3)n2C)n(C)c1=O | inactive

SMILES | Potency
CC(=O)SCC[N+](C)(C)C | inactive
N[C@H](C(=O)O)[C@H](O)C(=O)O | inactive
CC(C)(C)NCC(O)COc1cccc2[nH]c(=O)[nH]c12 (stereo unspecified) | inactive
Nc1ccc(CCNc2ncnc3c2ncn3C2OC(CO)C(O)C2O)cc1 (stereo unspecified) | inactive
NC(=O)c1ccc2[nH]ccc2c1 | inactive
CCSC(=N)N | inactive
CCCn1c(=O)c(C)cn2nc(N)nc12 | inactive
O=C1c2c(O)cc(O)cc2OC(c2ccc(O)c(O)c2)C1O (stereo unspecified) | inactive
CO/N=C(\C(=O)N[C@@H]1C(=O)N2C(C(=O)O)=C(CSc3nc(=O)c(O)nn3C)CSC12)c1csc(N)n1 (stereo partly specified) | inactive
O=C(O)C1CCCNC1 (stereo unspecified) | inactive
CN[C@H](CC(C)C)C(=O)N[C@H]1C(=O)N[C@@H](CC(N)=O)C(=O)N[C@H]2C(=O)N[C@H]3C(=O)N[C@H](C(=O)N[C@H](C(=O)O)c4cc(O)cc(O)c4-c4cc3ccc4O)[C@H](O)c3ccc(c(Cl)c3)Oc3cc2cc(c3O[C@@H]2O[C@H](CO)[C@@H](O)[C@H](O)[C@H]2O[C@H]2C[C@](C)(N)[C@H](O)[C@H](C)O2)Oc2ccc(cc2Cl)[C@H]1O | inactive
O=C(O)CCC/C=C\C[C@@H]1[C@@H](/C=C/[C@H](O)C2Cc3ccccc3C2)[C@@H](F)C[C@@H]1O | inactive
NC[C@H]1O[C@@H](n2cnc3c(N)ncnc32)[C@H](O)[C@@H]1O | inactive
O=S(=O)(c1cccc2c(Cl)cccc12)N1CCCNCC1 | inactive
Nc1nc2c(cnn2CCc2ccccc2)c2nc(-c3ccco3)nn12 | inactive
CC[C@H]1OC(=O)[C@H](C)[C@@H](O[C@H]2C[C@@](C)(OC)[C@@H](O)[C@H](C)O2)[C@H](C)[C@@H](O[C@@H]2O[C@H](C)C[C@H](NC)[C@H]2O)[C@](C)(O)C[C@@H](C)CN(C)[C@H](C)[C@@H](O)[C@]1(C)O | inactive
N#CC(C#N)=C(N)/C(C#N)=C/c1ccc(O)cc1 | inactive
O=c1[nH]c2cc([N+](=O)[O-])c([N+](=O)[O-])cc2[nH]c1=O | inactive
Brc1cc2c(cc1[C@H]1Nc3ccccc3[C@H]3C=CC[C@H]31)OCO2 | inactive
